In the supplement of paper PMC8728848:
Only a selection was taken, and the strongest signals are over-represented in it overall.

Legend:
Experiment in all cases: glycan array binding signal (z-score within array); higher = stronger binding
Conditions in all cases: glycan notation: IUPAC condensed, linker removed; mutation: R144S
[1] = molecular target: Fuc(a1-2)Gal(b1-3)GlcNAc(b1-3)[Fuc(a1-3)[Gal(b1-4)]GlcNAc(b1-6)]Gal(b1-4)Glc
Method in brief: (§1)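 Glycan array data were curated from 3228 arrays in the Consortium for Functional Glycomics database and kept only where the protein sequence was available. Glycan names were converted to IUPAC-condensed notation, and columns mapping to the same glycan were averaged. The binding signal is a within-array Z-score, averaged across arrays of the same protein sequence at different concentrations or buffers and across linkers. Negative Z-scores can be read as non-binding.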

Fuc(a1-2)Gal(b1-4)Glc6S = molecular target: Fuc(a1-2)Gal(b1-4)Glc6S
Method in brief: as §1

[2] = molecular target: Fuc(a1-2)Gal(b1-4)GlcNAc6S
Method in brief: as §1

[3] = molecular target: Fuc(a1-2)Gal(b1-4)[Fuc(a1-3)]GlcNAc(b1-3)Gal(b1-4)[Fuc(a1-3)]GlcNAc
Method in brief: as §1

[4] = molecular target: Fuc(a1-2)[Gal(a1-3)]Gal(b1-3)GlcNAc(b1-2)Man(a1-3)[Fuc(a1-2)[Gal(a1-3)]Gal(b1-3)GlcNAc(b1-2)Man(a1-6)]Man(b1-4)GlcNAc(b1-4)GlcNAc
Method in brief: as §1

[5] = molecular target: Fuc(a1-2)[Gal(a1-3)]Gal(b1-4)GlcNAc(b1-2)Man(a1-3)[Fuc(a1-2)[Gal(a1-3)]Gal(b1-4)GlcNAc(b1-2)Man(a1-6)]Man(b1-4)GlcNAc(b1-4)GlcNAc
Method in brief: as §1

[6] = molecular target: Fuc(a1-2)[GalNAc(a1-3)]Gal(b1-3)GlcNAc(b1-2)Man(a1-3)[Fuc(a1-2)[GalNAc(a1-3)]Gal(b1-3)GlcNAc(b1-2)Man(a1-6)]Man(b1-4)GlcNAc(b1-4)GlcNAc
Method in brief: as §1

[7] = molecular target: Fuc(a1-2)[GalNAc(a1-3)]Gal(b1-4)GlcNAc(b1-2)Man(a1-3)[Fuc(a1-2)[GalNAc(a1-3)]Gal(b1-4)GlcNAc(b1-2)Man(a1-6)]Man(b1-4)GlcNAc(b1-4)GlcNAc
Method in brief: as §1

[8] = molecular target: Fuc(a1-2)[GalNAc(a1-3)]Gal(b1-4)GlcNAc(b1-3)Gal(b1-4)GlcNAc(b1-3)Gal(b1-4)GlcNAc
Method in brief: as §1

[9] = molecular target: Fuc(a1-2)[GalNAc(a1-3)]Gal(b1-4)[Fuc(a1-3)]GlcNAc
Method in brief: as §1

[10] = molecular target: Fuc(a1-3)[Gal3S(b1-4)]GlcNAc
Method in brief: as §1

[11] = molecular target: Gal(a1-4)Gal(b1-3)GlcNAc(b1-2)Man(a1-3)[Gal(a1-4)Gal(b1-3)GlcNAc(b1-2)Man(a1-6)]Man(b1-4)GlcNAc(b1-4)GlcNAc
Method in brief: as §1

Gal(a1-4)Gal(b1-4)Glc = molecular target: Gal(a1-4)Gal(b1-4)Glc
Method in brief: as §1

[12] = molecular target: Gal(b1-3)GalNAc(a1-3)[Fuc(a1-2)]Gal(b1-4)GlcNAc
Method in brief: as §1

[13] = molecular target: Gal(b1-3)GlcNAc(b1-3)Gal(b1-4)GlcNAc(b1-6)[Gal(b1-3)GlcNAc(b1-3)]Gal(b1-4)Glc
Method in brief: as §1

[14] = molecular target: Gal(b1-3)[Fuc(a1-4)]GlcNAc(b1-3)Gal(b1-4)[Fuc(a1-3)]GlcNAc
Method in brief: as §1

[15] = molecular target: Gal(b1-3)[Neu5Ac(a2-6)]GalNAc
Method in brief: as §1

[16] = molecular target: Gal(b1-4)GalNAc(a1-3)[Fuc(a1-2)]Gal(b1-4)GlcNAc
Method in brief: as §1

[17] = molecular target: Gal(b1-4)GlcNAc(b1-3)[Gal(b1-4)GlcNAc(b1-6)]Gal(b1-4)GlcNAc
Method in brief: as §1

Gal3S(b1-4)GlcNAc6S = molecular target: Gal3S(b1-4)GlcNAc6S
Method in brief: as §1

GalNAc(a1-3)Gal = molecular target: GalNAc(a1-3)Gal
Method in brief: as §1

[18] = molecular target: GalNAc(b1-3)Gal(a1-4)Gal(b1-4)GlcNAc(b1-3)Gal(b1-4)Glc
Method in brief: as §1

GalNAc(b1-3)GalNAc = molecular target: GalNAc(b1-3)GalNAc
Method in brief: as §1

[19] = molecular target: GlcNAc(a1-4)Gal(b1-4)GlcNAc(b1-3)Gal(b1-4)Glc
Method in brief: as §1

[20] = molecular target: GlcNAc(b1-2)[GlcNAc(b1-4)]Man(a1-3)[GlcNAc(b1-2)Man(a1-6)]Man(b1-4)GlcNAc(b1-4)GlcNAc
Method in brief: as §1

[21] = molecular target: GlcNAc(b1-3)Gal(b1-3)GalNAc
Method in brief: as §1

GlcNAc(b1-3)Gal(b1-4)Glc = molecular target: GlcNAc(b1-3)Gal(b1-4)Glc
Method in brief: as §1

[22] = molecular target: GlcNAc(b1-3)Gal(b1-4)GlcNAc
Method in brief: as §1

Man(a1-3)[Man(a1-6)]Man = molecular target: Man(a1-3)[Man(a1-6)]Man
Method in brief: as §1

[23] = molecular target: Neu5Ac(a2-3)Gal(b1-4)GlcNAc6S
Method in brief: as §1

[24] = molecular target: Neu5Ac(a2-3)Gal(b1-4)[Fuc(a1-3)]GlcNAc(b1-6)[Neu5Ac(a2-3)Gal(b1-3)]GalNAc
Method in brief: as §1

[25] = molecular target: Neu5Ac(a2-3)GalNAc(b1-4)GlcNAc
Method in brief: as §1

Neu5Ac(a2-6)GalNAc = molecular target: Neu5Ac(a2-6)GalNAc
Method in brief: as §1

[26] = molecular target: Neu5Gc(a2-3)Gal(b1-3)GlcNAc
Method in brief: as §1

[27] = molecular target: Neu5Gc(b2-6)Gal(b1-4)GlcNAc
Method in brief: as §1

B1: Gal 3 (Homo sapiens), P17931 (protein)
chain: MADNFSLHDALSGSGNPNPQGWPGAWGNQPAGAGGYPGASYPGAYPGQAPPGAYPGQAPPGAYHGAPGAYPGAPAPGVYPGPPSGPGAYPSSGQPSAPGAYPATGPYGAPAGPLIVPYNLPLPGGVVPRMLITILGTVKPNANSILDFQRGNDVAFHFNPRFNENNRRVIVCNTKLDNNWGREERQSVFPFESGKPFKIQVLVEPDHFKVAVNDAHLLQYNHRVKKLNEISKLGISGDIDLTSASYTMI
glycan array binding signal (z-score) [1]: 0.343 | glycan array binding signal (z-score) (Fuc(a1-2)Gal(b1-4)Glc6S): -0.313 | glycan array binding signal (z-score) [2]: 0.788 | glycan array binding signal (z-score) [3]: -0.357 | glycan array binding signal (z-score) [4]: 4.81 | glycan array binding signal (z-score) [5]: 5.46 | glycan array binding signal (z-score) [6]: 6.11 | glycan array binding signal (z-score) [7]: 5.95 | glycan array binding signal (z-score) [8]: 4.99 | glycan array binding signal (z-score) [9]: -0.356 | glycan array binding signal (z-score) [10]: -0.359 | glycan array binding signal (z-score) [11]: -0.361 | glycan array binding signal (z-score) (Gal(a1-4)Gal(b1-4)Glc): -0.359 | glycan array binding signal (z-score) [12]: 4.94 | glycan array binding signal (z-score) [13]: 0.34 | glycan array binding signal (z-score) [14]: -0.357 | glycan array binding signal (z-score) [15]: -0.352 | glycan array binding signal (z-score) [16]: 5.09 | glycan array binding signal (z-score) [17]: 1.2 | glycan array binding signal (z-score) (Gal3S(b1-4)GlcNAc6S): -0.288 | glycan array binding signal (z-score) (GalNAc(a1-3)Gal): -0.354 | glycan array binding signal (z-score) [18]: 0.182 | glycan array binding signal (z-score) (GalNAc(b1-3)GalNAc): -0.354 | glycan array binding signal (z-score) [19]: -0.356 | glycan array binding signal (z-score) [20]: -0.341 | glycan array binding signal (z-score) [21]: -0.356 | glycan array binding signal (z-score) (GlcNAc(b1-3)Gal(b1-4)Glc): -0.36 | glycan array binding signal (z-score) [22]: -0.358 | glycan array binding signal (z-score) (Man(a1-3)[Man(a1-6)]Man): -0.354 | glycan array binding signal (z-score) [23]: -0.365 | glycan array binding signal (z-score) [24]: -0.352 | glycan array binding signal (z-score) [25]: -0.363 | glycan array binding signal (z-score) (Neu5Ac(a2-6)GalNAc): -0.364 | glycan array binding signal (z-score) [26]: -0.363 | glycan array binding signal (z-score) [27]: -0.358
